Records with an inconclusive call do not appear. The source made the active and inactive calls. The calls were made as follows: active = hit-call score of the fitted dose curve at least 0.9, where 1 is the maximum; inconclusive = response in the unintended direction; inactive = score below 0.9.
Each compound was assayed against Cellular tumor antigen p53 (Homo sapiens) (UniProt P04637) (assay: TOX21_p53_BLA_p4_ratio: Tox21 HCT-116 p53 Agonism Beta-lactamase Assay, Ratio, Phase 4 (AID 2283601)).
Cellular tumor antigen p53 (Homo sapiens), sequence (P04637 whole entry, looked up): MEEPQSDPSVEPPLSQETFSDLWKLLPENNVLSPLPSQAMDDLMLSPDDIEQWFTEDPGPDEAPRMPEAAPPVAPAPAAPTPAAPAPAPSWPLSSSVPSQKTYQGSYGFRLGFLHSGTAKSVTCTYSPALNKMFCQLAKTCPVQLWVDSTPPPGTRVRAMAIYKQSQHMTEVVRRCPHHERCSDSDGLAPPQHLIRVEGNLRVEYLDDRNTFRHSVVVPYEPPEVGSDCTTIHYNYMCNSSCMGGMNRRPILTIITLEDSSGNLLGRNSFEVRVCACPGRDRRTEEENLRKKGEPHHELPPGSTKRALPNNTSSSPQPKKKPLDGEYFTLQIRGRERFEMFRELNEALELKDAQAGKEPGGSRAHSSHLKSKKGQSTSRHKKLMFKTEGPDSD
Method in brief: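 Signal is the blue/green (460nm/530nm) ratio of cleaved versus uncleaved CCF4-AM substrate, read after 2 h substrate loading. Cells were HCT116 carrying the p53-responsive beta-lactamase reporter, dosed 16 h at 37C, 5% CO2; CellTiter-Glo measured in parallel.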
For C=CCOc1c(Br)cc(Br)cc1Br, the outcome was “inactive”. For SCCc1cnccn1, the AC50 was 60.3 µM (active). For C[Si](C)(CCCN)O[Si](C)(C)CCCN, the outcome was “inactive”. CC=CC(=O)N(CC)c1ccccc1C was tested, and the outcome was “inactive”. In the case of O=C(Oc1ccccc1)c1ccc2ccccc2c1O, the outcome was “inactive”. For CC1(C)O[C@@H]2C[C@H]3[C@@H]4C[C@H](F)C5=CC(=O)CC[C@]5(C)[C@H]4[C@@H](O)C[C@]3(C)[C@]2(C(=O)CO)O1, the outcome was “inactive”. CC(C)c1ccc2c(c1)CC[C@H]1[C@](C)(CN)CCC[C@]21C was tested, and the AC50 was 85.8 µM (active). With CCCCCC/C=C\CCCCCCCC(=O)O the outcome was “inactive”. With O=c1[nH]nc(-c2ccc([N+](=O)[O-])o2)o1 the outcome was “inactive”. With Cc1cc(=O)n(-c2ccccc2)n1C the outcome was “inactive”. CCC(CO)CO was tested, and the outcome was “inactive”. In the case of CCC(=O)Oc1ccc(/C(CC)=C(\CC)c2ccc(OC(=O)CC)cc2)cc1, the outcome was “inactive”. Nc1ccc(-c2ccc(F)cc2)cc1 was tested, and the outcome was “inactive”. Cc1cccc(OCCOc2cccc(C)c2)c1 was tested, and the outcome was “inactive”. In the case of CN(C)CCCN(C)C, the outcome was “inactive”. In the case of CCCCCCC(O)CO (centres undefined), the outcome was “inactive”. With NNC(=O)c1cccc(C(=O)NN)c1 the outcome was “inactive”. For Nc1nc2ccccc2[nH]1, the outcome was “inactive”. For COC(=O)c1ccc2cc(C(=O)OC)ccc2c1, the outcome was “inactive”. O=C1CCCCCCCCCCCCCCCO1 was tested, and the outcome was “inactive”. With Cc1ccc([N+](=O)[O-])cc1S(=O)(=O)O the outcome was “inactive”. CCCCCCOc1cc(C)c(O)c(C)c1C was tested, and the AC50 was 82.5 µM (active). For CC(=O)Oc1ccc(C(C)=O)cc1, the outcome was “inactive”. In the case of CC(=O)c1ccc2c(c1)CCCC2, the outcome was “inactive”. In the case of O=c1n(CCO)c(=O)n(CCO)c(=O)n1CCO, the outcome was “inactive”. Cc1cc(C)c(C)c(O)c1 was tested, and the outcome was “inactive”. CC(C)COC(=O)C=Cc1ccccc1 was tested, and the outcome was “inactive”. CCCCC(CC)COC(=O)c1ccccc1O (centres undefined) was tested, and the outcome was “inactive”. O=C1OC(=O)c2cc(Oc3ccc4c(c3)C(=O)OC4=O)ccc21 was tested, and the outcome was “inactive”. With O=C1CCCC(=O)O1 the outcome was “inactive”. COc1cc(NC(=O)CC(C)=O)c(OC)cc1Cl was tested, and the outcome was “inactive”. O=C(/C=C/C=C/c1ccc2c(c1)OCO2)N1CCCCC1 was tested, and the outcome was “inactive”. For O=C1CCCN1CCO, the outcome was “inactive”. In the case of Cc1cnc(NC(=O)C2=C(O)c3ccccc3S(=O)(=O)N2C)s1, the outcome was “inactive”. C=CC(C)(C)C was tested, and the outcome was “inactive”. In the case of C[C@]12CCC(=O)C=C1CC[C@@H]1[C@@H]2C(=O)C[C@@]2(C)[C@H]1CC[C@]2(O)C(=O)CO, the outcome was “inactive”. O=Cc1ccc(CO)o1 was tested, and the outcome was “inactive”. With O=C(O)c1cc(Cl)cc([N+](=O)[O-])c1Cl the outcome was “inactive”. With CCOC(=O)NNc1nncc2ccccc12 the outcome was “inactive”.

— PubChem BioAssay (EPA / NIEHS)
